ARNT TACC3 PPI: disruptors of ARNT/TACC3 protein interaction, primary screen, biochemical, AlphaScreen, single concentration | Transforming acidic coiled-coil-containing protein 3 (Homo sapiens), Q9Y6A5 | AlphaScreen His-ARNT PAS-B/GST-TACC3 binding, luminescence; TACC3 fragment carries E629A point mutation | inhibition, % at 9.99 µM | hit rate 0.66% among 390,000;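 active = mean inhibition of replicates at least 50% and at least half of replicates each reaching 50%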;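 note: 0% = complete ARNT plus TACC3 wells and 100% = ARNT alone without TACC3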
HSP90 inh: HSP90 inhibitors, primary screen, cell lysate, luminescence; Rabbit reticulocyte lysate, luciferase refolding luminescence, 3 h; inhibition, % at 5.6 µM; hit rate 0.91% among 290,000;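 active = inhibition above the screen-wide mean plus 3 SD, computed separately per campaign, cut at about 16% in these data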;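 note: 0% = DMSO wells and 100% = 60 µM geldanamycin wells; inhibitors lower the luminescence because luciferase stays unfolded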
HSF-1 act: HSF-1 activators, primary screen, NIH3T3-HGL cells, MG132 stress, luminescence, single point. NIH3T3-HGL HSF-1 luciferase reporter, 8 h; 100% = twice DMSO control signal. activation, % at 9 µM. hit rate 1.7% among 300,000;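 active = mean replicate activation of at least 50% with a set share of replicates each reaching 50%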;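 note: 0% = median of the neutral control wells and 100% = twice that signal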
HSF1 inh: HSF1 inhibitors in luciferase reporter cells, primary screen, cell-based, NIH3T3, luminescence; NIH3T3-HGL HSE-luciferase, MG132-induced, luminescence 8 h; hits give low values; activity change, negative = inhibition, % at 7.5 µM (by protocol); hit rate 0.77% among 300,000;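 active = more than half of replicate wells show activity change below -50%, luminescence cut by over half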;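 note: luciferase reports HSF-1 transcriptional activity via heat shock element; 0% = median of DMSO wells and -100% = zero luminescence signal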
HIF activator: HIF pathway transcriptional activators, primary screen, cell-based, U2OS HRE-luciferase, luminescence. U2OS HRE-luciferase reporter; normalized: DMSO 0%, desferrioxamine 100%. activation, % at 7.5 µM (by protocol). hit rate 0.32% among 300,000;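 active = mean activation of at least 10% of the iron chelator positive control signal, with at least half of replicates also reaching 10%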
The depositor's hits bear a star; / = not tested or not shown. Only some compounds are listed: those with a hit (about 3.1% of all), similar ones and a draw of the others.

SMILES | ARNT TACC3 PPI | HSP90 inh | HSF-1 act | HSF1 inh | HIF activator
CCN1CCN(C(=O)C(C)Nc2ccc(OC)cc2OC)CC1 (stereo not given) | 42.3* | -2.5 | -10.6 | -7.6 | -0.1
CCSc1nc(-c2ccccc2)nc(C(Cl)Cl)n1 | 30.1 | -1.9 | 57.4* | 42.1 | -1.0
C[C@H]1CN([C@@H](C)CO)S(=O)(=O)c2ccc(C3=CCCCC3)cc2O[C@H]1CN(C)C(=O)C1CCOCC1 | 2.7 | / | / | / | /
COc1cccc(/C=N/NC(=O)C(=O)N/N=C/c2cccc(OC)c2O)c1O | 40.3 | 3.4 | / | / | /
COc1ccc(NC(=O)N(C)C[C@@H]2OCCCC[C@@H](C)Oc3ccc(NC(=O)Nc4ccccc4)cc3C(=O)N([C@H](C)CO)C[C@@H]2C)cc1 | 2.3 | / | / | / | /
CC(C)(C)S(=O)(=O)c1cnc(-c2cnccn2)nc1N | 5.6 | 0.8 | 37.9 | 2.4 | -0.2
CCC[N+]1(CC#CC(O)(c2ccccc2)C2CCCCC2)CCCCC1 (stereo not given) | -6.8 | 2.1 | 4.8 | -4.8 | -2.9
O=C1c2ccccc2C(=O)C1c1ccc(O)cc1 | -6.0 | -0.3 | 72.4* | 38.7 | 1.9
CSc1cccc(NC(=O)c2cnn3ccccc23)c1 | -1.5 | 1.1 | 81.1* | 51.7 | 2.1
O=C(Nc1cccc(-c2cn3ccccc3n2)c1)c1cnccn1 | -13.7 | 9.1 | 54.2* | 16.1 | 0.8
CO[C@@H]1CN(C)C(=O)c2ccc(NC(=O)c3cnccn3)cc2OC[C@H](C)N(C(=O)C2CC2)C[C@@H]1C | 5.6 | / | / | / | /
C[C@@H]1CN([C@@H](C)CO)C(=O)c2cc(C#CCN(C)C)cnc2O[C@H]1CN(C)Cc1ccc(-c2ccccc2)cc1 | 2.9 | / | / | / | /
C/C=C/c1ccc([C@H]2[C@@H](CN(C)C(=O)C3CC3)N(C(=O)CC)[C@H]2CO)cc1 | -2.6 | / | / | / | /
Cc1ccc(-c2ocnc2C(=O)Nc2ccccc2C(=O)N2CCCC2)cc1 | -0.6 | -2.3 | -4.2 | -4.5 | -0.2
COc1ccc(NC(=O)N[C@@H]2CC[C@H](CCNC(=O)Nc3cc(F)ccc3F)O[C@@H]2CO)cc1 | 5.1 | / | / | / | /
CCc1ccc(-c2nc(CSCC(=O)NC3CC3)c(C)o2)cc1 | -7.7 | -0.7 | -77.5 | -71.1* | -1.7
O=C(NC(=S)Nc1cccnc1)c1cc2ccccc2o1 | -2.0 | -0.6 | 59.1* | 12.2 | 1.4
CN(C)C(=O)[C@@H]1[C@@H](CO)[C@@H]2Cn3c(ccc(C4=CCCC4)c3=O)[C@@H]2N1C(=O)Cc1cccnc1 | -5.0 | / | / | / | /
C[C@H]1CN([C@@H](C)CO)C(=O)c2cccc(NC(=O)c3ccc(-c4nccs4)cc3)c2O[C@@H]1CN(C)C(=O)Nc1ccccc1 | -4.3 | / | / | / | /
Cc1ccc(S(=O)(=O)N2CCOCC2)cc1C(=O)Nc1nc(-c2ccccn2)cs1 | 75.5* | / | 35.5 | 35.5 | /
c1coc(CNc2nc3ccccc3s2)c1 | 1.1 | 12.3 | 79.8* | 30.1 | -8.0
COc1ccc(NC(=O)N(C)C[C@H]2Oc3c(NC(=O)C4CCCCC4)cccc3C(=O)N([C@@H](C)CO)C[C@H]2C)cc1 | -3.0 | / | / | / | /
O=C(COC(=O)c1ccccc1C(=O)c1ccc(Cl)cc1)NCCc1ccccc1 | 3.3 | -1.1 | 6.2 | 1.8 | 0.3
Cc1noc(C)c1S(=O)(=O)N(C)C[C@H]1Oc2ccc(NC(=O)Cn3cnnn3)cc2CC(=O)N([C@H](C)CO)C[C@H]1C | -12.2 | / | / | / | /
Cc1ccsc1/C=N/n1c(-c2ccccc2)n[nH]c1=S | 38.8 | 3.0 | 0.5 | 2.2 | -0.2
SMILES | ARNT TACC3 PPI | HSP90 inh | HSF-1 act | HSF1 inh | HIF activator
CC(C)NC(=O)N(C)C[C@@H]1OCCCC[C@H](C)Oc2ccc(NC(=O)c3ccccc3)cc2C(=O)N([C@H](C)CO)C[C@H]1C | -3.5 | / | / | / | /
COc1cccc(/C=N/Nc2ncnc3scc(-c4ccccc4)c23)c1O | 41.3 | 0.2 | -4.8 | -0.2 | 104.8*
CCC(=O)Nc1ccc2c(c1)C(=O)N(C)[C@@H]1CC[C@@H](CC(=O)NCC3CC3)O[C@@H]1CO2 | -19.7 | / | / | / | /
C/C=C/c1ccc2c(c1)O[C@@H](CN(C)S(=O)(=O)c1ccc(F)cc1)[C@@H](C)CN([C@@H](C)CO)S2(=O)=O | 6.3 | / | / | / | /
COc1ccccc1C(=O)Nc1nc(-c2ccc(S(=O)(=O)N3CCOCC3)cc2)cs1 | 3.7 | 5.8 | -26.6 | -21.9 | 0.0
O=C(O)C1Cc2[nH]cnc2C(c2ccccc2O)N1 (stereo not given) | 82.3* | -0.1 | 0.3 | -2.4 | 0.2
CC(C)NC(=S)Nc1ccc(S(=O)(=O)Nc2ncccn2)cc1 | 16.9 | 2.0 | 15.7 | -0.5 | -0.2
Fc1ccccc1-c1nc2nc3ccccc3nc2n1CC1CCCO1 (stereo not given) | -34.8 | 0.1 | 62.6* | 20.9 | 1.5
O=C(COc1ccc(Br)cc1)Nc1ccc(-c2nnc(-c3ccco3)o2)cc1 | 0.1 | -2.4 | 51.0* | 27.7 | 2.1
N/C(=N/OC(=O)c1ccccc1Cl)c1nonc1N | 0.0 | -3.0 | 3.0 | -11.2 | 0.1
CC1=NN(c2ccccc2)C(=O)/C1=C/C=C/C=C/N(C)C | 8.5 | -2.7 | 32.2 | 12.0 | -0.4
Cc1[nH]n(-c2ccccc2)c(=O)c1/C=N/NC(=O)c1ccc(O)cc1O | 71.4* | -2.8 | -2.8 | 3.3 | 0.5
O=c1c(=NNc2ccccc2Cl)c(=O)c2ccccc12 | 7.6 | 25.8* | / | / | /
C[C@H](CO)N1C[C@H](C)[C@H](CN(C)C(=O)c2ccncc2)OCCCC[C@H](C)Oc2ccc(NC(=O)CCCCCC(=O)Nc3ccccc3N)cc2C1=O | 0.1 | / | / | / | /
CCSC1=NC(C)(C)C=C(/C=C/c2ccc(Cl)cc2Cl)N1 | 45.0* | 6.2 | 0.4 | 6.7 | 0.7
Cc1ccsc1/C=N/n1c(-c2ccccn2)n[nH]c1=S | 60.6* | 1.0 | -10.3 | -4.8 | 0.0
COc1ccc(N=Nc2ccc(CO)cc2)cc1 | -11.6 | / | 72.3* | 26.0 | 0.2
Cc1noc(C)c1S(=O)(=O)Nc1cccc2c1O[C@@H](CN(C)Cc1ccc(Cl)c(Cl)c1)[C@@H](C)CN([C@@H](C)CO)C2=O | 1.6 | / | / | / | /
O=[N+]([O-])c1ccc(C(O)CSC(=S)N2CCCCC2)cc1 (stereo not given) | -11.9 | 3.6 | 70.5* | 33.7 | 6.7
Cc1cc(NC(=O)CSc2nnc(-c3ccco3)o2)no1 | 59.0* | 1.9 | 9.6 | -4.0 | -0.2
C[C@H]1CCCCO[C@H](CN(C)C(=O)Nc2ccc(F)cc2)[C@@H](C)CN([C@@H](C)CO)C(=O)c2cc(NC(=O)Nc3ccc(F)cc3)ccc2O1 | 1.4 | / | / | / | /
COc1cc(C(=O)c2c(C)c(CCC#N)n3ccccc23)cc(OC)c1OC | 4.1 | -2.5 | 10.8 | 1.9 | 3.2
CCN(CCCNC(=O)Cn1cc2c(n1)CCCC2)c1cccc(C)c1 | 16.5 | -2.1 | 59.1* | 44.9 | -0.1
Cn1c(=O)c([N+](=O)[O-])c(Cl)c2ccccc21 | -6.2 | 2.3 | -74.2 | -72.8* | 0.0
O=S(=O)(Nc1cc2nc3ccccc3nc2n1Cc1ccccc1)c1ccc(Cl)cc1 | / | 6.7 | 114.4* | 78.3 | -6.7

Screening results (PubChem BioAssay)
